High-throughput results as filed in PubChem BioAssay.
Pin1 inhibitor: qHTS Assay to Find Inhibitors of Pin1 | Peptidyl-prolyl cis-trans isomerase NIMA-interacting 1 (Homo sapiens), Q13526 | Pin1 FP peptide displacement, HiFluor488, 10 min | Potency, µM (titrated, usually from 115 µM), without a hit: top-dose activity, negative = inhibition, usual class: inhibitors | 390,000 compounds, 0.009% hits; active = well fitted inhibition curve with a large enough effect in the polarisation, with a control signal flat, not every such curve was filed as active; inconclusive = small, poorly fitted or top-dose-only effect, or effect the other way, or a change in a side signal; inactive = no such curve, though single readings can be large or run the other way; the % refers to the polarisation
Target sequence (Q13526 whole entry, looked up): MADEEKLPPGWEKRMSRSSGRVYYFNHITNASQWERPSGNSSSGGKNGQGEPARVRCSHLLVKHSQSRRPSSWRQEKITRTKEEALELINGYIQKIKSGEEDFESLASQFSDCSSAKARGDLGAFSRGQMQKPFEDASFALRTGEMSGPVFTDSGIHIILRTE
Tb PFK block: qHTS Assay to Find Inhibitors of T. brucei phosphofructokinase; ATP-dependent 6-phosphofructokinase (Trypanosoma brucei brucei), O15648; T. brucei PFK, ADP-Glo luminescence; Potency, µM (series often up to 57.5 µM), inactives show at the top dose activity, negative = inhibition, hits mostly inhibitors; 330,000 compounds, 0.17% hits; AID 485367, 2010;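 also: 0% = uninhibited 1x PFK enzyme wells and -100% = no-enzyme wells; nearly all actives have a fitted effect of over 60% in size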
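In TEA buffer at pH 8.0 with 5 mM MgCl2, enzyme (1.25 nM) converted F6P (0.5 mM) and ATP (0.1 mM) for 45 min at room temperature. ADP product was read by luciferase luminescence.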
Chronic BCR inh: qHTS Assay to Find Inhibitors of Chronic Active B-Cell Receptor Signaling; ABC-DLBCL IkBa-CBG/CBR reporter, luminescence ratio, 4 h; Potency, µM (titrated, usually from 46.1 µM), inactives show at the highest dose activity change, negative = inhibition, usual class: inhibitors; 340,000 compounds, 0.05% hits; AID 493014, 2011; active = well fitted inhibition curve with a large enough effect in the signal ratio, with a control signal flat, not every such curve was filed as active; inconclusive = small, poorly fitted or top-dose-only effect, or effect the other way, or a change in a side signal; the % refers to the signal ratio;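 also: plate controls were basal doxycycline-induced cells for no effect and cells given 10 µM MG132 for full effect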
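Cell line TMD8 (human ABC DLBCL), stably expressing tet-inducible CBG68-IkBa fusion and CBR; IMDM/0.5% FBS; cpd up to 46 uM; dox induction, 4 h, 37C/5% CO2; dual luminescence; green/red ratio; MG132 control.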
B2AR arrestin: qHTS assay of beta-arrestin-biased ligands of beta2-adrenergic receptor. 330,000 compounds, 0.02% hits. AID 492947, 2010. beta-arrestin recruitment to beta2AR, cell-based reporter. Potency, µM (series often up to 46.1 µM), for the others: at the top dose activation, actives largely listed as activators;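 also: 0% = DMSO controls and full agonism = EC100 isoproterenol or metaproterenol; nearly all actives have a fitted effect of over 65% in size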
PGK inhibitor: qHTS Assay to Find Inhibitors of Phosphoglycerate Kinase; Potency, µM (titrated, usually from 57.5 µM), for the others: top-dose activity change, negative = inhibition, usual class: inhibitors; PGK/GAPDH coupled, Kinase-Glo luminescence, 60 min; 380,000 compounds, 0.043% hits; also: nearly all actives have a fitted effect of over 60% in size
Target sequence (P07378 whole entry, looked up): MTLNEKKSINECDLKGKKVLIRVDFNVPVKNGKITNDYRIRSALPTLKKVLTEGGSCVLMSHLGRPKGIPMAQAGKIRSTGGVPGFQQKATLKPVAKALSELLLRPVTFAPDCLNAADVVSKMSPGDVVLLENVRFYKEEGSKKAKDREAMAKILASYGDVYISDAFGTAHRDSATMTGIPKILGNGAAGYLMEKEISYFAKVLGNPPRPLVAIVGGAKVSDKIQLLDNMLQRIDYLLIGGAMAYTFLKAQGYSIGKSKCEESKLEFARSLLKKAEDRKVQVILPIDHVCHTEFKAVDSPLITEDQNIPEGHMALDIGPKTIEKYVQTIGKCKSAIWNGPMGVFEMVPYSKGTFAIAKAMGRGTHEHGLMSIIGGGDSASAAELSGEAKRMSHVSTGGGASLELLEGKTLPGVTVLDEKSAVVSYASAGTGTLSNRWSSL
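Luminescent ATP detection (Kinase-Glo Plus) follows a 60-minute room-temperature incubation, with wells lacking PGK as controls. Buffer: 100 mM TEA (pH 7.6), 5 mM MgCl2, 0.01% Tween-20. Coupling enzyme GAPDH (100 nM final) supplies unstable 1,3-BPG in-well.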
GLS inh: qHTS for Inhibitors of Glutaminase (GLS); Glutaminase kidney isoform, mitochondrial (Homo sapiens), O94925; GLS enzymatic activity, qHTS titration; Potency, µM (series often up to 45.5 µM), for the others: at the top dose activity change, negative = inhibition, hits mostly inhibitors; 410,000 compounds, 0.21% hits; AID 624170, 2012
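Two-point fluorescence kinetic (t0, 30 min RT) for hKGA; glutamate detected via glutamate oxidase–HRP–Amplex Red. Substrate: 1 mM L-glutamine solution; buffer 45 mM KH2PO4, pH 8.2.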
The depositor's hits bear a star; ! = a repeat was not active; [ ] = remark or other dose. This is a sample that favours compounds with a hit; in the whole collection about 0.42% have one here. Unless noted, calls follow the shape of the dose curve; as a rule, active = well fitted curve in the direction sought with a large enough effect; inconclusive = small, poorly fitted or top-dose-only effect, or another doubt; inactive = no such curve, though single readings can be large; an effect the other way counts as inactive or inconclusive. Unless noted, % is scaled to controls: 0 for no effect and ±100 for the full control effect; potency is read from the fitted curve at half-maximal effect.

What do the screens show for `COc1ccc(C(=O)N/N=C/c2sc3ccccc3c2O)cc1`?
Pin1 inhibitor: inconclusive; Tb PFK block: 9%; Chronic BCR inh: inconclusive; B2AR arrestin: -1%; PGK inhibitor: -3%; GLS inh: 16µM*

Results for CCn1nnc(NC(=S)NC(=O)c2ccc(-c3cccc(Cl)c3)o2)n1 ?
Pin1 inhibitor: 0%; Tb PFK block: inconclusive; Chronic BCR inh: inconclusive; B2AR arrestin: 18µM*; PGK inhibitor: inactive; GLS inh: -15%

Results for CCc1ccc(NC(=O)C(C)OC(=O)/C=C/c2ccc(O)c(OC)c2)cc1 (stereo not given) ?
Pin1 inhibitor: 115%; Tb PFK block: -1%; Chronic BCR inh: 21µM*; B2AR arrestin: -1%; PGK inhibitor: -9%; GLS inh: inconclusive

How did O=C(O)Cc1ccccc1C(=O)O do in these assays?
Pin1 inhibitor: -1%; Tb PFK block: 25%; Chronic BCR inh: 2%; B2AR arrestin: 0%; PGK inhibitor: 0%; GLS inh: -3%

How did Cc1ccc(/C(=N/Nc2ncnc3ccccc23)C(=O)O)cc1 do in these assays?
Pin1 inhibitor: -10%; Tb PFK block: -4%; Chronic BCR inh: inconclusive; B2AR arrestin: 11µM*; PGK inhibitor: inactive; GLS inh: 0%

What do the screens show for `COc1cc(C2Nc3cccc4cccc(c34)N2)ccc1O`?
Pin1 inhibitor: -3%; Tb PFK block: 0%; Chronic BCR inh: 8%; B2AR arrestin: 0%; PGK inhibitor: -11%; GLS inh: 11µM*

How did O=c1c2nccnc2[nH]c(=S)n1Cc1ccccc1Cl do in these assays?
Pin1 inhibitor: 1%; Tb PFK block: 2%; Chronic BCR inh: 0%; B2AR arrestin: 0%; PGK inhibitor: 0%; GLS inh: 10µM*

What do the screens show for `O=C(NNc1cc(Cl)ccc1Cl)c1cccs1`?
Pin1 inhibitor: 0%; Tb PFK block: -10%; Chronic BCR inh: 2%; B2AR arrestin: 0%; PGK inhibitor: 5%; GLS inh: 13µM*

What do the screens show for `Cn1c(NC(=O)c2ccccc2)cc(=O)n(C)c1=O`?
Pin1 inhibitor: 6%; Tb PFK block: 1%; Chronic BCR inh: 2%; B2AR arrestin: 1%; PGK inhibitor: -6%; GLS inh: 3%

What do the screens show for `COc1ccc(C)c(-n2c(=O)n(Cc3ccccc3)c(=O)c3[nH]cnc32)c1`?
Pin1 inhibitor: 0%; Tb PFK block: 1%; Chronic BCR inh: inconclusive; B2AR arrestin: -1%; PGK inhibitor: 0%; GLS inh: 2%

What do the screens show for `CCc1nc2ccc(C(=O)N3CCN(c4cccc(C)c4C)CC3)cc2nc1CC`?
Pin1 inhibitor: 5%; Tb PFK block: 2%; Chronic BCR inh: 18%; B2AR arrestin: 0%; PGK inhibitor: 8%; GLS inh: 6.3µM*!

Results for CC(=O)Nc1ccc(NC2=C/C(=N/S(=O)(=O)c3cccs3)c3ccccc3C2=O)cc1 ?
Pin1 inhibitor: -7%; Tb PFK block: -8%; Chronic BCR inh: inconclusive; B2AR arrestin: 0%; PGK inhibitor: -17%; GLS inh: 1%

Results for O=C(/C=C/c1ccco1)OCC(=O)c1ccc(OC(F)F)cc1 ?
Pin1 inhibitor: 2%; Tb PFK block: 0%; Chronic BCR inh: inconclusive; B2AR arrestin: 0%; PGK inhibitor: inactive; GLS inh: -15%

What do the screens show for `COc1cccc(C2c3c(ncn(Cc4cccs4)c3=N)Oc3ccc4ccccc4c32)c1` (stereo not given)?
Pin1 inhibitor: 27%

Results for O=C1/C(=C\c2ccc(O)c(O)c2)N=C2CCCCCN12 ?
Pin1 inhibitor: inconclusive; Tb PFK block: 1%; Chronic BCR inh: inconclusive; B2AR arrestin: 0%; PGK inhibitor: inactive; GLS inh: 2.5µM*

What do the screens show for `Cc1ccc(NS(=O)(=O)c2ccc3c(ccn3C)c2)cc1C`?
Pin1 inhibitor: 2%

How did COc1cc(/C=N/n2cnnc2)ccc1OCCOc1ccccc1 do in these assays?
Pin1 inhibitor: 1%; Tb PFK block: -1%; Chronic BCR inh: inconclusive; B2AR arrestin: 0%; PGK inhibitor: -9%; GLS inh: -2%

How did O=C(CNS(=O)(=O)c1ccc([N+](=O)[O-])cc1)N/N=C/c1ccc(O)cc1O do in these assays?
Pin1 inhibitor: -5%; Tb PFK block: 2%; Chronic BCR inh: 2%; B2AR arrestin: -1%; PGK inhibitor: 4%; GLS inh: 13µM*

What do the screens show for `O=C(ONC1=NCCCCC1)c1cccc([N+](=O)[O-])c1`?
Pin1 inhibitor: -2%; Tb PFK block: 1%; Chronic BCR inh: -7%; B2AR arrestin: -1%; PGK inhibitor: -9%; GLS inh: 22µM*

How did c1ccc2c(c1)Nc1cc3ccccc3cc1S2 do in these assays?
Pin1 inhibitor: 1%; Tb PFK block: 0%; Chronic BCR inh: 6%; B2AR arrestin: 0%; PGK inhibitor: -2%; GLS inh: -4%

How did O=S1(=O)N=C(Oc2ccccc2Cl)c2ccccc21 do in these assays?
Pin1 inhibitor: -5%[163 µM]

How did CCOc1ccc(NC(=O)C(c2ccccn2)N(C(=O)CCl)c2ccc(OC)cc2)cc1 (stereo not given) do in these assays?
Pin1 inhibitor: -11%; Tb PFK block: 0%; Chronic BCR inh: inconclusive; B2AR arrestin: 0%; PGK inhibitor: -1%; GLS inh: 11%

Results for CN(C)/C=C1/NC(=S)NC1=O ?
Pin1 inhibitor: -13%; Tb PFK block: -4%; Chronic BCR inh: inconclusive; B2AR arrestin: 0%; PGK inhibitor: inactive; GLS inh: 10µM*

Results for NC(=S)N=Nc1c(O)n(Cc2ccc(F)cc2)c2ccccc12 ?
Pin1 inhibitor: -1%; Tb PFK block: 0%; Chronic BCR inh: inconclusive; B2AR arrestin: 9.2µM*; PGK inhibitor: inactive; GLS inh: 1%

What do the screens show for `COc1ccc(-c2nn3c(C4CCCCC4)nnc3s2)cc1OC`?
Pin1 inhibitor: inconclusive; Tb PFK block: -26%; Chronic BCR inh: 14µM*; B2AR arrestin: 0%; PGK inhibitor: -5%; GLS inh: -18%

What do the screens show for `COc1ccc(N(C(=O)CCl)C(C)(C(=O)Nc2c(C)cccc2C)c2ccccn2)cc1` (stereo not given)?
Pin1 inhibitor: inconclusive; Tb PFK block: 8%; Chronic BCR inh: inconclusive; B2AR arrestin: 13µM*; PGK inhibitor: -10%; GLS inh: 12%

What do the screens show for `S=c1[nH]nc(SCc2ccccc2)c2[nH]cnc12`?
Pin1 inhibitor: -2%; PGK inhibitor: -2%; GLS inh: 7.1µM*
